Measured values published in PubChem BioAssay (Tox21).
A number with no mark means an inactive call. Records with an inconclusive call do not appear. A call without a number means that no potency is given here. Active and inactive are the calls of the source. Unless noted, the call rests on the fitted dose curve; in most records, active means well fitted curve in the direction sought with a large enough effect in the repeat runs; inconclusive means weak or mixed curves; inactive means no such curve, though single readings can be large; an effect the other way counts as inactive or inconclusive.

Experiments:
[1] = qHTS assay to identify small molecule antagonists of the glucocorticoid receptor (GR) signaling pathway - cell viability counter screen (AID 720693); further: nearly all actives have a fitted effect of over 55% in size; further: potency means the concentration at half of the fitted maximal effect
[2] = qHTS assay for identifying genotoxic compounds that show differential cytotoxicity against isogenic chicken DT40 cell lines with known DNA damage response pathways - Rev3 mutant cell line (AID 743014); further: nearly all actives have a fitted effect of over 55% in size; further: potency means the concentration at half of the fitted maximal effect
[3] = qHTS assay for identifying genotoxic compounds that show differential cytotoxicity against isogenic chicken DT40 cell lines with known DNA damage response pathways - Rad54/Ku70 mutant cell line (AID 743015); further: nearly all actives have a fitted effect of over 60% in size; further: potency means the concentration at half of the fitted maximal effect
[4] = qHTS assay to identify small molecule antagonists of the androgen receptor (AR) signaling pathway - cell viability counter screen (AID 743033; further: nearly all actives have a fitted effect of over 45% in size)
[5] = qHTS assay to identify small molecule antagonists of the androgen receptor (AR) signaling pathway using the MDA cell line - cell viability counter screen (AID 743041; further: nearly all actives have a fitted effect of over 45% in size)
Procedure, shortened: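 Same-well cytotoxicity was assessed by CellTiter-Fluor in MDA-kb2 AR-luc cells after 16 h of compound treatment under R1881 agonism.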

[6] = qHTS assay to identify small molecule antagonists of the thyroid receptor (TR) signaling pathway - cell viability counter screen (AID 743064); further: nearly all actives have a fitted effect of over 50% in size; further: potency means the concentration at half of the fitted maximal effect
Procedure, shortened: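 Same-well viability check: GH3.TRE-Luc cells stimulated with 1 nM T3 alongside test compound for 23.5 h, followed by CellTiter-Fluor fluorescence.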

[7] = qHTS assay to identify small molecule antagonists of the thyroid receptor (TR) signaling pathway (AID 743065); further: nearly all actives have a fitted effect of over 55% in size; further: potency means the concentration at half of the fitted maximal effect
Procedure, shortened: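 GH3.TRE-Luc rat pituitary cells (two TREs driving luciferase) were dosed with compound, then stimulated with 1 nM T3 (final) for 23.5 h at 37 C. ONE-Glo luminescence was the read-out, with CellTiter-Fluor fluorescence as the cytotoxicity counter-screen.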

[8] = target: Estrogen receptor (Homo sapiens) (UniProt P03372); test: qHTS assay to identify small molecule antagonists of the estrogen receptor alpha (ER-alpha) signaling pathway (AID 743069; active means well fitted curve in the direction sought with a large enough effect in the signal ratio in the repeat runs, not every such curve was filed as active; the % refers to the signal ratio)
Chain of Estrogen receptor (Homo sapiens) (P03372 whole entry, looked up): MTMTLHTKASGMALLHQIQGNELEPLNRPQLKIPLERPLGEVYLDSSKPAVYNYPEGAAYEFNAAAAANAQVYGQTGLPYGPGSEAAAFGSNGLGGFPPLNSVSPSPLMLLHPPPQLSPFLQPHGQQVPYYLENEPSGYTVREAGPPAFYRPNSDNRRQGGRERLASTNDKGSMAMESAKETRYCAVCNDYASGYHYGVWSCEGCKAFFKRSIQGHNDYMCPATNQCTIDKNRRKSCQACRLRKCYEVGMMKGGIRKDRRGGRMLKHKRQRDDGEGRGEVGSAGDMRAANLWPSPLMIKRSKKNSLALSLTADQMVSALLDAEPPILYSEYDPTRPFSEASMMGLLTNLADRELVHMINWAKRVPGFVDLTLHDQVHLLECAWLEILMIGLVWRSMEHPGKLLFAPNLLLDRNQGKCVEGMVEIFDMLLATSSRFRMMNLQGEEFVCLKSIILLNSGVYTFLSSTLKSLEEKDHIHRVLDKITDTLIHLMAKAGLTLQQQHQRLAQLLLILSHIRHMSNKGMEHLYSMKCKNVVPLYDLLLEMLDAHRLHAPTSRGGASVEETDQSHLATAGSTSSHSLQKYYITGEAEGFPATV
Procedure, shortened: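 Reporter cells (ER-alpha-bla, HEK293 background) are conditioned overnight in stripped-serum medium (2% charcoal-stripped FBS). Compound and 17beta-estradiol exposure runs 18 hr at 37C, 5% CO2.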

[9] = qHTS assay to identify small molecule antagonists of the estrogen receptor alpha (ER-alpha) signaling pathway - cell viability counter screen (AID 743074; calls by dose curve;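 further: HEK293 cells carrying ER-alpha-UAS-bla reporter stimulated with 17beta-estradiol; nearly all actives have a fitted effect of over 45% in size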)
[10] = target: Estrogen receptor (Homo sapiens) (UniProt P03372); test: qHTS assay to identify small molecule agonists of the estrogen receptor alpha (ER-alpha) signaling pathway (AID 743075; calls by dose curve;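 further: HEK293 GripTite cells with ER-alpha and UAS-driven beta-lactamase reporter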)
[11] = qHTS assay to identify small molecule antagonists of the estrogen receptor alpha (ER-alpha) signaling pathway using the BG1 cell line - cell viability counter screen (AID 743081);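 further: compound given together with 17beta-estradiol as the ER stimulus; nearly all actives have a fitted effect of over 45% in size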
Aromatase (Homo sapiens) = Aromatase (Homo sapiens) (UniProt P11511); test: qHTS assay to identify aromatase inhibitors (AID 743083); further: nearly all actives have a fitted effect of over 55% in size; further: potency means the concentration at half of the fitted maximal effect
Chain of Aromatase (Homo sapiens) (P11511 whole entry, looked up): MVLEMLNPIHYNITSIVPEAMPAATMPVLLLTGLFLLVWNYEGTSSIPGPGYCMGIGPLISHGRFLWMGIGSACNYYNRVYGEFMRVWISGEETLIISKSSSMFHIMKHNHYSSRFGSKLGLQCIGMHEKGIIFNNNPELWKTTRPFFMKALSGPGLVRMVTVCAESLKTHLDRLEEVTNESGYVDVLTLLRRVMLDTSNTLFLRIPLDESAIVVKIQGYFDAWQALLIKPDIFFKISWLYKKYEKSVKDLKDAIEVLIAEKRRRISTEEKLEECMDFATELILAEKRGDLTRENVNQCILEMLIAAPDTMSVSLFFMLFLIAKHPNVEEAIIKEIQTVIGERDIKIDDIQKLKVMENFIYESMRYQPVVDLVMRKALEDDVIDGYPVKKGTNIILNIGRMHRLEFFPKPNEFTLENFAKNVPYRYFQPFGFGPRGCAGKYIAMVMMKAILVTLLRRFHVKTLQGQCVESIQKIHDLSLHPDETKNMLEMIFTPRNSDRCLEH

[12] = qHTS assay for identifying genotoxic compounds that show differential cytotoxicity against isogenic chicken DT40 cell lines with known DNA damage response pathways - wild type cell line (AID 743012); further: nearly all actives have a fitted effect of over 60% in size; further: potency means the concentration at half of the fitted maximal effect
Procedure, shortened: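 Cells (DT40 wild type, 300/well) are treated with DMSO-dissolved compounds after a ~0.5 h pre-incubation and kept 40 h at 37 C/5% CO2. Viability is then measured by CellTiter-Glo luminescence following 30 min at room temperature.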

[13] = system: thyroid hormone receptor (rat, GH3 cells); test: qHTS assay to identify small molecule agonists of the thyroid receptor (TR) signaling pathway (AID 743066; calls by dose curve)
[14] = qHTS assay to identify small molecule antagonists of the estrogen receptor alpha (ER-alpha) signaling pathway using the BG1 cell line (AID 743080; calls by dose curve;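 further: BG1 cells stimulated with 17beta-estradiol alongside compound; nearly all actives have a fitted effect of over 25% in size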)
Procedure, shortened: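 Readout is ONE-Glo luminescence, taken 30 min at room temperature after reagent addition, preceded by a CellTiter-Fluor viability read; BG1-Luc-4E2 cells had received compound and 17beta-estradiol for 21.5 h at 37 C.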

[15] = target: Estrogen receptor (Homo sapiens) (UniProt P03372); test: qHTS assay to identify small molecule agonists of the estrogen receptor alpha (ER-alpha) signaling pathway using the BG1 cell line (AID 743079); settings: BG1Luc4E2 cells, ERE-luciferase agonist, 22 h; activation: at 70.3 µM (top of the series); further: nearly all actives have a fitted effect of over 20% in size
[16] = target: Androgen receptor (Homo sapiens) (UniProt P10275); test: qHTS assay to identify small molecule antagonists of the androgen receptor (AR) signaling pathway (AID 743035; active means well fitted inhibition curve with a large enough effect in the signal ratio in the repeat runs, not every such curve was filed as active; the % refers to the signal ratio)
Chain of Androgen receptor (Homo sapiens) (P10275 whole entry, looked up): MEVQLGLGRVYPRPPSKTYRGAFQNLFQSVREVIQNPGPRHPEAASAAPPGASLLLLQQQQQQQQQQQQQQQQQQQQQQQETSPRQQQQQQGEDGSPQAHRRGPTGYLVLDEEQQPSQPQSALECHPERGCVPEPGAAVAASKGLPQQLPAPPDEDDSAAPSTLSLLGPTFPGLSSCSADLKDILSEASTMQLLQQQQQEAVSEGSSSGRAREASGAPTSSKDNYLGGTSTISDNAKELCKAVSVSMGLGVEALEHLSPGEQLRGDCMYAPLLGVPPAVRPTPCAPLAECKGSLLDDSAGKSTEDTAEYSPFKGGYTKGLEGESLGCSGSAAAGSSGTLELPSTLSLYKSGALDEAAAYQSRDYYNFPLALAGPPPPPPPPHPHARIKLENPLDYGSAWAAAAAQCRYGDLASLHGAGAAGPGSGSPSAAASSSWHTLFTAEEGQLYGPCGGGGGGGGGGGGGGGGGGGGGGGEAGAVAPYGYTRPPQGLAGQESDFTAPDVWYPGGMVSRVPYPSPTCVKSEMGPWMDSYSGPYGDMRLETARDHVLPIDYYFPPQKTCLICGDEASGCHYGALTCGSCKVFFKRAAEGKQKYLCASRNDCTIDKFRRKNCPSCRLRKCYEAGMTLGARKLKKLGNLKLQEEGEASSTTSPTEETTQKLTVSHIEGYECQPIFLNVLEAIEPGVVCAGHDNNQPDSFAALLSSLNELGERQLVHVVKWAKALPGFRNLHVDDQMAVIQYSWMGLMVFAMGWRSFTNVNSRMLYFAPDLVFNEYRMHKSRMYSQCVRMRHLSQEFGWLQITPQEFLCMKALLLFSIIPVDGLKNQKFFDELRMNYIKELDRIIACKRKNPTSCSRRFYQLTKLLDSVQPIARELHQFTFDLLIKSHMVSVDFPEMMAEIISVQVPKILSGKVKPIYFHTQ
Procedure, shortened: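 Antagonism is scored as loss of R1881-driven beta-lactamase reporter expression in HEK293 cells carrying the reporter under a UAS element, after 16 h co-treatment at 37C and a 2 h room-temperature FRET substrate read.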

[17] = target: Androgen receptor (Homo sapiens) (UniProt P10275); test: qHTS assay to identify small molecule agonists of the androgen receptor (AR) signaling pathway (AID 743036; active means well fitted activation curve with a large enough effect in the signal ratio in the repeat runs, with a control signal flat, not every such curve was filed as active; the % refers to the signal ratio)
Procedure, shortened: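 Agonist activity was scored by beta-lactamase reporter fluorescence in stably transfected HEK293 cells exposed to compounds for 16 h at 37C and 5% CO2. Substrate loading took 2 h at room temperature.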

[18] = target: Androgen receptor (Homo sapiens) (UniProt P10275); test: qHTS assay to identify small molecule agonists of the androgen receptor (AR) signaling pathway using the MDA cell line (AID 743040; further: nearly all actives have a fitted effect of over 20% in size)
Procedure, shortened: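 Human breast carcinoma MDA-kb2 reporter cells (MMTV-luc, AR/GR elements) were treated for 16 h at 37C in 0% CO2 following a 5 h settling period. Signal was quantified by ONE-Glo luminescence.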

[19] = target: Androgen receptor (Homo sapiens) (UniProt P10275); test: qHTS assay to identify small molecule antagonists of the androgen receptor (AR) signaling pathway using the MDA cell line (AID 743042; further: nearly all actives have a fitted effect of over 55% in size)
Procedure, shortened: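 MDA-kb2 breast carcinoma cells carrying MMTV-luciferase (AR/GR responsive) were co-treated with compounds and the agonist R1881 for 16 h at 37C. Inhibition read as ONE-Glo luminescence; CellTiter-Fluor fluorescence measured in parallel for cytotoxicity.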

Compound	Potency [1]	Potency [2]	Potency [3]	Potency [4]	Potency [5]	Potency [6]	Potency [7]	Potency [8]	Potency [9]	Potency [10]	Potency [11]	Potency (Aromatase (Homo sapiens))	Potency [12]	outcome [13]	Potency [14]	Potency [15]	Potency [16]	Potency [17]	Potency [18]	Potency [19]
NC(=O)N(O)[C@@H]1COc2cc(OCc3ccccc3)ccc21	inactive	68.6 µM (active)	61.1 µM (active)	inactive	inactive	inactive	61.1 µM (active)	inactive	inactive	inactive	inactive	inactive								
O=C(O)C(Cc1cc(I)c(O)c(I)c1)c1ccccc1 (stereo not drawn)		inactive	inactive	inactive		inactive	inactive	inactive	inactive	inactive	inactive	inactive	inactive	inactive	inactive					
COC(=O)Nc1nc2ccc(C(=O)c3cccs3)cc2[nH]1		0.211 µM (active)	0.237 µM (active)		inactive	266 nM (active)	0.237 µM (active)				inactive	inactive	150 nM (active)	inactive						
CCCOc1ccc(S(=O)(=O)N2CCN(CC)CC2)cc1-c1nc2c(CC)n(Cc3ccccn3)nc2c(=O)[nH]1	inactive			inactive	inactive	inactive		inactive	inactive	inactive	inactive	inactive		inactive	inactive	inactive				
CO[C@@]12[C@H](COC(N)=O)C3=C(C(=O)C(C)=C(N)C3=O)N1C[C@@H]1N[C@@H]12	23.9 µM (active)			inactive		2370 nM (active)	1.33 µM (active)					29.8 µM (active)								
CC(=N\O)/C(C)=N/O	inactive				inactive	inactive	inactive		inactive		inactive	inactive		inactive						
CCOC(=N)CC(=O)OCC			inactive		inactive	inactive	inactive	inactive	inactive	inactive	inactive	inactive	inactive	inactive	inactive	inactive				
O=C(c1ccc(O)cc1)c1ccc(Cl)cc1		62.4 µM (active)	55.6 µM (active)	inactive					inactive		inactive	inactive		inactive						
ON(Cc1ccccc1)Cc1ccccc1		inactive	inactive	inactive	inactive	inactive	inactive	inactive	inactive	inactive	inactive	inactive	inactive	inactive	inactive	inactive	inactive	inactive	inactive	inactive
